From PubChem BioAssay (NCATS)
Inconclusive results are not listed. Entries that show only a call come without a potency. Calls of active or inactive are those of the source. Calls follow the shape of the dose curve; as a rule, active = well fitted inhibition curve with a large enough effect; inconclusive = small, poorly fitted or top-dose-only effect; inactive = no such curve, though single readings can be large or run the other way.

experiment: qHTS assay for measurement of the activity of small molecule inhibitors on Zika virus induced Caspase-3 activity in human iPSC derived neural progenitor cells (hNPCs) (AID 1224857); conditions: hNPCs ZIKV-induced caspase-3/7, Caspase-Glo luminescence, 6 h; series mostly up to 45.7 µM; also: nearly all actives have a fitted effect of over 65% in size
Description: National Center for Advancing Translational Sciences [NCATS]
Johns Hopkins University School of Medicine
Increase in the Caspase-3 activity indicates an activation of apoptosis cell death pathway caused by Zika virus infection in certain types of neuronal cells including human neural progenitor cells (hNPCs), astrocytes, and astrocytoma cell line (SNB-19). This cell-based caspase-3 activity assay measures the increased caspase-3 activity in the human iPSC derived neural progenitor cells (hNPCs) after a 6-hour Zika virus infection with a luminescence readout. A decrease in the luminescence signal in this assay by small molecule treatment indicates an inhibitory effect of that small molecule on the Zika virus induced caspase-3 activity that may correlate with its effect on reduction of Zika virus caused cell death.
The medium for hNPCs consists of DMEM/F12, N2 supplement (ThermoFisher, Cat.# 17502048), NEAA (ThermoFisher, Cat. # 11140050), 2 ug/ml heparin, 2 uM cyclopamine, and B27 (ThermoFisher, Cat. # 17504044). A Caspase-Glo 3/7 assay kit (catalog number G8092; Promega, Madison, WI) was used to detect caspase-3 activity induced by Zika virus infection in human cells. The reagent mixture was reconstituted as described in the protocol from the manufacturer. Polystyrene tissue culture treated and PDL coated white plates were obtained from Greiner Bio-One (Monroe, NC). Cells were seeded in 384- or 1536-well assay plates and cultured at 37 C with 5% CO2 for 16 to 20 hours. The typical cell seeding density in the 1536-well plate assay is 350 cells/well in 3 ul medium for hNPCs in tissue culture treated plates. Compounds were added to cells and incubated for one hour before addition of ZIKV solution to cells (2 FFU/cell). After incubation at 37 C with 5% CO2 for 6 hours, the reagent mixture of Caspase-Glo 3/7 assay kit was added to each well, followed by incubation at room temperature for 30 minutes. The luminescence intensity of the assay plates was measured using a ViewLux plate reader (PerkinElmer). Data were normalized by using the cell-containing wells without ZIKV as a negative control (0% induction of caspase 3/7 activity) and wells containing ZIKV infected cells (Caspase-3 activity induced) as a positive control (100% induction of caspase 3 activity). The percentage inhibitions of the increased Caspase-3 activity by small molecule inhibitors were then calculated.

Row | SMILES | Potency
1 | CC(C)NCC(O)c1ccc(N)c(C#N)c1 (stereo not given) | inactive
2 | COc1cc(CC(C)N)cc2c1OCO2 (stereo not given) | inactive
3 | CN1C(=O)CN=C(c2ccccc2)c2cc([N+](=O)[O-])ccc21 | inactive
4 | CCO[C@H]1O[C@@H]2OC3(C)CC[C@H]4[C@H](C)CC[C@@H]([C@H]1C)[C@@]24OO3 | inactive
5 | C[C@]12CC[C@H]3[C@@H](CC=C4C[C@@H](O)CC[C@@]43C)[C@@H]1CC[C@@H]2O | inactive
6 | CC(N)C(=O)OC(C)(C)Cc1ccc(Cl)cc1 (stereo not given) | inactive
7 | c1ccc2c(c1)Sc1ccccc1N2CC1CN2CCC1CC2 (stereo not given) | inactive
8 | CCC(=O)C(CCN(C)C)(c1ccccc1)c1ccccc1 | inactive
9 | CC(CC(C(N)=O)(c1ccccc1)c1ccccc1)N(C)C (stereo not given) | inactive
10 | COc1ccc(C(=O)N2CCCC2=O)cc1 | inactive
11 | O=c1[nH]c2cc(Cl)ccc2n1C1CCNCC1 | inactive
12 | CN1[C@@H]2CC[C@H]1CC(OC(=O)c1cc(Cl)cc(Cl)c1)C2 (stereo not given in full) | inactive
13 | Clc1ccc(C(OCCN2CCCCC2)c2ccccc2)cc1 (stereo not given) | inactive
14 | ClC1=C(Cl)C2(Cl)C(CBr)CC1(Cl)C2(Cl)Cl (stereo not given) | inactive
15 | Cc1nc2ccccc2c(=O)n1-c1ccccc1Cl | inactive
16 | COc1cc(C[C@@H](C)N)c(OC)cc1C | inactive
17 | CCCC(C)C1(CC)C(=O)N=C(S)NC1=O (stereo not given) | inactive
18 | Oc1ccc2[nH]cc(CCCCN3CC=C(c4ccccc4)CC3)c2c1 | inactive
19 | CC1=C2[C@H]3OC(=O)[C@@H](C)[C@@H]3CC[C@@]2(C)C=CC1=O | inactive
20 | CC(C)C(Br)C(=O)NC(N)=O (stereo not given) | inactive

Row | SMILES | Potency
21 | COc1ccc2c(C(=O)c3ccc(Cl)cc3)c(C)n(CC(=O)O)c2c1 | inactive
22 | O=C(CCCN1CCC(n2c(=O)[nH]c3ccccc32)CC1)c1ccc(F)cc1 | inactive
23 | CN(C)C(=O)Oc1cc(OC(=O)N(C)C)cc(C(O)CNC(C)(C)C)c1 (stereo not given) | inactive
24 | COc1cc(C[C@@H](C)N)c(OC)cc1Br | inactive
25 | Nc1ccc(Cl)cc1C(=O)c1ccccc1F | inactive
26 | CC1Sc2c(C(=O)O)c(=O)c3cc(F)c(N4CCNCC4)cc3n21 (stereo not given) | inactive
27 | CCOC(=O)c1cncn1C(C)c1ccccc1 (stereo not given) | inactive
28 | CCC1(c2ccccc2)CCC(=O)NC1=O (stereo not given) | inactive
29 | O=C(CBr)Nc1ccc(Cl)cc1C(=O)c1ccccc1F | inactive
30 | C=CCOC(Cn1ccnc1)c1ccc(Cl)cc1Cl (stereo not given) | inactive
31 | COP(=O)(OC)C(O)C(Cl)(Cl)Cl (stereo not given) | inactive
32 | CCS(=O)(=O)C(C)(C)S(=O)(=O)CC | inactive
33 | CN1C[C@@H](NS(=O)(=O)N(C)C)C[C@@H]2c3cccc4c3c(cn4C)C[C@H]21 | inactive
34 | O=C(CCCCl)c1ccc(F)cc1 | inactive
35 | CCCCCCCCC(=O)NCc1ccc(O)c(OC)c1 | inactive
36 | CNC(C)Cc1ccccc1OC (stereo not given) | inactive
37 | c1cc2c(c(N3CCNCC3)c1)OCCO2 | inactive
38 | C[N+]1(C)[C@@H]2CC[C@H]1CC(OC(=O)C(CO)c1ccccc1)C2 (stereo not given in full) | inactive
39 | NC1(c2ccccc2)CCCCC1 | inactive
40 | O=c1n(Cl)c(=O)n(Cl)c(=O)n1Cl | inactive
